Screening data: PubChem BioAssay, National Center for Advancing Translational Sciences (NCATS)
An excerpt weighted towards active compounds, which were near 3.7% of everything screened.
Nrf2 block: Nrf2 qHTS screen for inhibitors; 2.1% of 360,000 active; A549 ARE-Fluc reporter, luciferase luminescence, 18-24 h; Potency, µM (series often up to 46 µM), without a hit: top-dose activity change, negative = inhibition, actives largely listed as inhibitors; AID 504444, 2011; further: on the % scale 0 is the no-effect control and ±100 the full control effect; nearly all actives have a fitted effect of over 60% in size
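Quantitative HTS in A549 cells stably bearing an antioxidant response element-firefly luciferase construct. Inhibition of Nrf2-driven transcription was scored by luminescence after 18-24 h of compound exposure at 37 °C.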
Nrf2 ARE act: qHTS of Nrf2 Activators. AREc32 ARE-luciferase reporter (MCF7-derived line), luminescence, 24 h. Potency, µM (top dose mostly 46.1 µM), for inactives: at the top dose activation, actives largely listed as activators. 0.31% of 410,000 active. AID 624171, 2012; further: % of control where 0% means no effect; nearly all actives have a fitted effect of over 65% in size
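ARE-driven firefly luciferase activity in AREc32 cells measured after a 24 hr compound exposure at 37 deg C, using Steady-Glo reagent and a 30 min room-temperature hold.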
ELG1 DNA repair: qHTS screen for small molecules that inhibit ELG1-dependent DNA repair in human embryonic kidney (HEK293T) cells expressing luciferase-tagged ELG1 | Potency, µM (top dose mostly 46.1 µM), for inactives: at the highest dose activity change, negative = inhibition, usual class: inhibitors | AID 504467, 2011 | HEK293T ELG1-luciferase reporter, luminescence, 16 h; DNA damage induced by 5-fluorouridine | 2.3% of 330,000 active; further: on the % scale 0 is the no-effect control and ±100 the full control effect; nearly all actives have a fitted effect of over 55% in size
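5-Fluorouridine DNA damage + compound/DMSO, 2,000 cells/well, 16 h, 37 °C/5% CO2. ONE-Glo, 30 min RT, luminescence. Readout = decrease in reporter signal.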
A549 viability: Nrf2 qHTS screen for inhibitors: counterscreen for cytotoxicity; A549 ARE-Fluc cells, CellTiter-Fluor viability, 18-24 h; Potency, µM (top dose mostly 46 µM), inactives show at the top dose activity change, negative = cytotoxicity, usual class: inhibitors; 0.16% of 390,000 active; further: on the % scale 0 is the no-effect control and ±100 the full control effect
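A549 ARE-Fluc cells in 5% FBS OPTI-MEM, 5000 cells/well, rested 2 h then exposed to compounds in concentration-response for 18-24 h at 37 °C. Viability by CellTiter-Fluor fluorescence (Ex 405/Em 525) after 30 min; luciferase luminescence (BugLite, 15 min, RT) read afterwards.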
* hit, by the source's call; [ ] = dose if it differs, or a comment. The call rests on the fitted dose curve; in most records, active means well fitted curve in the direction sought with a large enough effect; inconclusive means small, poorly fitted or top-dose-only effect, or another doubt; inactive means no such curve, though single readings can be large; an effect the other way counts as inactive or inconclusive. Potency means the concentration at half of the fitted maximal effect.

COc1ccccc1-c1nnc(SC(C)C(=O)Nc2ccc(C(N)=O)cc2)o1 (configuration not stated) was read as Nrf2 block 11%, Nrf2 ARE act 3%, ELG1 DNA repair 0% and A549 viability -7%.
Screening CC1(C)CC(=O)c2sc(NC(=O)c3cccs3)nc2C1 returned Nrf2 block 15µM*, Nrf2 ARE act 0%, ELG1 DNA repair inconclusive and A549 viability -19%.
CCOc1ccc(NC(=O)/C(C#N)=C/c2cn(CC(=O)O)c3ccccc23)cc1 was read as Nrf2 block 1%, Nrf2 ARE act 0%, ELG1 DNA repair inconclusive and A549 viability inconclusive.
Cc1ccccc1OCC(=O)Nc1cccc(C(=O)OCc2cc(=O)n3c(C)csc3n2)c1 was read as Nrf2 ARE act 4% and A549 viability -3%.
CCOC(=O)Cn1nnnc1CN(Cc1ccc(OC)cc1)Cc1cc2cc(C)ccc2[nH]c1=O was read as Nrf2 block -1%, Nrf2 ARE act 1%, ELG1 DNA repair 18µM* and A549 viability 24%.
Screening CCNC(=O)C1CCCN(C(=O)Cc2ccc3ccccc3c2)CC1 (configuration not stated) returned Nrf2 ARE act -1%[9.22 µM].
COc1ccccc1Nc1nc(NCCC(C)C)nc(N)c1[N+](=O)[O-] was read as Nrf2 block -2%, Nrf2 ARE act 0%, ELG1 DNA repair 21µM* and A549 viability 2%.
`CC(C)(C)n1nc2c(c1NC(=O)c1cc3ccccc3o1)CS(=O)(=O)C2` gave Nrf2 block -8%, Nrf2 ARE act 1%, ELG1 DNA repair 0% and A549 viability 7%.
Cc1ccc(CN2CC(C(=O)N3CCN(S(=O)(=O)c4ccc(C(C)C)cc4)CC3)CC2=O)cc1 (configuration not stated) was read as Nrf2 block inconclusive, Nrf2 ARE act 2%, ELG1 DNA repair 12µM* and A549 viability inconclusive.
Screening COc1ccc(NC(=O)c2cccc(S(=O)(=O)Nc3ccc(Br)cc3)c2)cn1 returned Nrf2 block inconclusive, Nrf2 ARE act 4%, ELG1 DNA repair inconclusive and A549 viability inconclusive.
Screening NC(=O)c1nnn(Cc2cc(Cl)c(C(=O)c3ccc(Cl)cc3)c(Cl)c2)c1N returned Nrf2 ARE act 0%.
Screening O=C(c1ccc(Cl)cc1)N1CCN(c2ccc([N+](=O)[O-])c(NCc3cccnc3)c2)CC1 returned Nrf2 block 26µM*, Nrf2 ARE act 4% and A549 viability inconclusive.
`CC(=O)c1sc(NC(=O)CCS(=O)(=O)c2ccc(C)cc2)nc1C` gave Nrf2 block -25%, Nrf2 ARE act 22µM*, ELG1 DNA repair 10% and A549 viability inconclusive.
COc1ccccc1NC(=O)c1cccc(S(=O)(=O)N2CCCCCC2)c1 was read as Nrf2 block inconclusive, Nrf2 ARE act 1% and A549 viability -8%.
`Cc1ccc([C@H]2C(C(=O)O)=CC[C@@H](c3cccs3)N2S(=O)(=O)c2ccc(C)cc2)cc1` gave Nrf2 block 26µM*, Nrf2 ARE act 2%, ELG1 DNA repair 9% and A549 viability inconclusive.
Cc1ccnc(N2CCC(C(=O)Nc3cccc(C(F)(F)F)c3)CC2)n1 was read as Nrf2 block 13µM*, Nrf2 ARE act 0% and ELG1 DNA repair 16µM*.
Screening Cc1ccc(NC(=O)c2cc(S(=O)(=O)NCCC3=CCCCC3)ccc2F)cc1 returned Nrf2 block 15µM*, Nrf2 ARE act 4%, ELG1 DNA repair -5% and A549 viability inconclusive.
For COc1cc(C(=O)Nc2sc(C)c(C)c2C(=O)O)cc(OC)c1OC the results were Nrf2 block -26%, Nrf2 ARE act 7%, ELG1 DNA repair 10% and A549 viability 0%.
Screening CC(C)C[C@@H]1NC(=O)[C@H](Cc2ccccc2)N(C)C(=O)[C@H](C)NC(=O)c2ccccc2NC(=O)[C@H](Cc2ccc(O)cc2)N(C)C1=O returned Nrf2 block 23µM*, Nrf2 ARE act 4%, ELG1 DNA repair 6.5µM* and A549 viability inconclusive.
For CC12CCC(O)CC1=CCC1C2CCC2(C)C(c3ccn[nH]3)CCC12 (configuration not stated) the results were Nrf2 block 21µM*, Nrf2 ARE act 3% and A549 viability -8%.
For O=c1[nH]c(Nc2ccc3c(c2)OCCO3)nnc1Cc1ccccc1 the results were Nrf2 block 1%, Nrf2 ARE act 0%, ELG1 DNA repair -5% and A549 viability 0%.
For COc1ccccc1N=C1NC(=O)/C(=C/c2ccc(N(C)C)cc2)S1 the results were Nrf2 block inconclusive, Nrf2 ARE act 6%, ELG1 DNA repair inconclusive and A549 viability inconclusive.
Cc1ccc(C(=O)Nc2nc(C(N)Cc3ccc(C(F)(F)F)cc3)cs2)cc1 (configuration not stated) was read as Nrf2 ARE act 5%.
For COc1ccc(/C=N/NC(=O)c2cc(-c3ccccc3OC)nc3ccccc23)cc1COC(C)=O the results were Nrf2 block 10%, Nrf2 ARE act 0%, ELG1 DNA repair inconclusive and A549 viability -1%.
For Cc1ccc(NC(=O)c2cc(S(=O)(=O)N3CCc4ccccc43)cn2C)cc1 the results were Nrf2 block inconclusive, Nrf2 ARE act 0%, ELG1 DNA repair -27% and A549 viability 1%.
`O=C(/C=C/c1ccccc1)NC(NC(=S)Nc1cc(Cl)ccc1Cl)C(Cl)(Cl)Cl` (configuration not stated) gave Nrf2 block 4.1µM*, Nrf2 ARE act 9%, ELG1 DNA repair -2% and A549 viability inconclusive.
For COc1ccc2oc3cc(C)[n+]([O-])c(-c4ccc(Br)cc4)c3c2c1 the results were Nrf2 block 23µM*, Nrf2 ARE act 0%, ELG1 DNA repair 21µM* and A549 viability inconclusive.
O=C1CCCC/C=C\C[C@H](CC(=O)N(CCO)Cc2ccccc2)C(=O)NC[C@H](c2ccccc2)O1 was read as Nrf2 block -10%, Nrf2 ARE act 3%, ELG1 DNA repair 1% and A549 viability -10%.
Screening CC(C)C(C)NC(=O)COc1ccc(Sc2ccc(OCC(=O)NC(C)C(C)C)cc2)cc1 (configuration not stated) returned Nrf2 block 21µM*, Nrf2 ARE act 0%, ELG1 DNA repair 8.2µM* and A549 viability -14%.
For C#Cc1ccc([C@H]2C=C(C(=O)N3CCOCC3)O[C@@H](OCC)[C@@H]2CCCO)cc1 the results were Nrf2 block 4%, Nrf2 ARE act -1%, ELG1 DNA repair 7% and A549 viability 5%.
Screening CCOC(=O)c1c(NC(=O)CN2C(=O)NC(C)(c3ccc(Cl)cc3)C2=O)sc(C(=O)NC)c1C (configuration not stated) returned Nrf2 block inconclusive, Nrf2 ARE act 1%, ELG1 DNA repair 18µM* and A549 viability -13%.
